Data: the supplement of paper PMC6607015
Structures can show the parent of a compound that is named as a salt.

test system: HeLa MZ; test: LBPA endosome anti-LBPA integrated intensity (sum per cell), Z-score; higher = more LBPA staining; settings: compound concentration in added solution (µM; 5 µl added to 20 µl cells): 10; 18 h
How it was run: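 In duplicate 384-well imaging plates, 3,500 HeLa MZ or A431 cells in 20 µl per well were seeded onto 5 µl of 10 µM compound solution. The cells were incubated for 18 h, fixed in 4% PFA and stained with 6C4 anti-LBPA antibody, filipin, propidium iodide and CellTracker green before four 20× images were acquired per well. Values are AcuityXpress-normalised Z-scores of per-cell integrated LBPA or filipin intensity, obtained by MetaXpress segmentation over the whole cell or in LBPA endosomes.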

First: CN1CCN(CC(=O)N2c3ccccc3C(=O)Nc3cccnc32)CC1 [Pirenzepine dihydrochloride]
Second: OCCN1CCN(CCCN2c3ccccc3C=Cc3ccccc32)CC1 [Opipramol dihydrochloride]
The “LBPA endosome anti-LBPA integrated intensity (z-score)” value of the first is lower: -0.294 for the first, 1.81 for the second.

Going from `O=C(O)/C=C/c1ccc(Cn2ccnc2)cc1` [Ozagrel hydrochloride] to `Cc1c(NC(=O)c2cccnc2)c(=O)n(-c2ccccc2)n1C` [Nifenazone], the “LBPA endosome anti-LBPA integrated intensity (z-score)” value falls from 0.0325 to -0.887.

Going from `CC(=O)[C@H]1CC[C@H]2[C@@H]3C=CC4=CC(=O)CC[C@@]4(C)[C@@H]3CC[C@]12C` [Dydrogesterone] to `CC(=O)[C@H]1CC[C@H]2[C@@H]3C[C@H](C)C4=CC(=O)CC[C@]4(C)[C@H]3[C@@H](O)C[C@]12C` [Medrysone], the “LBPA endosome anti-LBPA integrated intensity (z-score)” value falls from 1.12 to 1.

Compared with `COc1ccc2cc([C@H](C)C(=O)O)ccc2c1` [Naproxen], `COc1cc(NS(=O)(=O)c2ccc(N)cc2)ncn1` [Sulfamonomethoxine] is higher in “LBPA endosome anti-LBPA integrated intensity (z-score)” value: -0.655 for the first, 0.107 for the second.

First: CCCCc1oc2ccccc2c1C(=O)c1cc(I)c(OCCN(CC)CC)c(I)c1 [Amiodarone hydrochloride]
Second: COc1ccc(C(=O)NCc2ccc(OCCN(C)C)cc2)cc1OC [Itopride]
The “LBPA endosome anti-LBPA integrated intensity (z-score)” value of the first is higher: 0.0569 for the first, -0.657 for the second.

First: CN(C)CCC(c1ccc(Br)cc1)c1ccccn1 (centres undefined) [Brompheniramine maleate]
Second: CN(C)CCOC(c1ccccc1)c1ccccc1 [Diphenhydramine hydrochloride]
The “LBPA endosome anti-LBPA integrated intensity (z-score)” value of the first is lower: -0.0361 for the first, -0.0117 for the second.

Going from `CCN(CC)C(C)CN1c2ccccc2Sc2ccccc21` (centres undefined) [Ethopropazine hydrochloride] to `CN(C)CC/C=C1\c2ccccc2CSc2ccccc21` [Dosulepin hydrochloride], the “LBPA endosome anti-LBPA integrated intensity (z-score)” value falls from 5.78 to 0.828.

First: O=C(O)c1cc(/N=N/c2ccc(S(=O)(=O)Nc3ccccn3)cc2)ccc1O [Sulfasalazine]
Second: CC(=O)c1ccc(S(=O)(=O)NC(=O)NC2CCCCC2)cc1 [Acetohexamide]
The “LBPA endosome anti-LBPA integrated intensity (z-score)” value of the first is higher: 0.849 for the first, -0.393 for the second.

First: CCCc1ncc(C[n+]2ccccc2C)c(N)n1 [Amprolium hydrochloride]
Second: Cc1cc(-c2ccccc2)nnc1NCCN1CCOCC1 [Minaprine dihydrochloride]
The “LBPA endosome anti-LBPA integrated intensity (z-score)” value of the first is lower: -1.09 for the first, -0.183 for the second.

Compared with `Cc1ncc([N+](=O)[O-])n1CC(C)O` (centres undefined) [Secnidazole], `C[C@@H](O)[C@H]1C(=O)N2C(C(=O)O)=C(SCCNC=N)C[C@H]12` [Imipenem] is higher in “LBPA endosome anti-LBPA integrated intensity (z-score)” value: -0.288 for the first, 0.231 for the second.

Going from `OC(CCN1CCCCC1)(c1ccccc1)C1CC2C=CC1C2` (centres undefined) [Biperiden hydrochloride] to `CN1CCC(=C2c3ccccc3C=Cc3ccccc32)CC1` [Cyproheptadine hydrochloride], the “LBPA endosome anti-LBPA integrated intensity (z-score)” value falls from 1.45 to 0.629.

Going from `NC12CC3CC(CC(C3)C1)C2` [Adamantamine fumarate] to `CCOC(=O)O[C@]1(C(=O)COC(=O)CC)CC[C@H]2[C@@H]3CCC4=CC(=O)C=C[C@]4(C)[C@H]3[C@@H](O)C[C@@]21C` [Prednicarbate], the “LBPA endosome anti-LBPA integrated intensity (z-score)” value rises from -1.51 to -0.375.

Going from `Clc1ccc2nsnc2c1NC1=NCCN1` [Tizanidine HCl] to `Cc1ccc2c(c1)c1c3n2CCNC3CCC1` (centres undefined) [Pirlindole mesylate], the “LBPA endosome anti-LBPA integrated intensity (z-score)” value falls from 0.552 to 0.024.

Going from `CN(C)CCCO[C@@H]1[C@H]2OC(C)(C)O[C@H]2O[C@@H]1[C@H](O)CO` [Amiprilose hydrochloride] to `CC1(C)O[C@@H]2C[C@H]3[C@@H]4C[C@H](F)C5=CC(=O)C=C[C@]5(C)[C@@]4(F)[C@@H](O)C[C@]3(C)[C@]2(C(=O)CO)O1` [Fluocinolone acetonide], the “LBPA endosome anti-LBPA integrated intensity (z-score)” value rises from -0.384 to -0.371.

Compared with `NC(=O)N/N=C/c1ccc([N+](=O)[O-])o1` [Nitrofural], `N[C@@H](C(=O)N[C@@H]1C(=O)N2C(C(=O)O)=C(Cl)CS[C@H]12)c1ccccc1` [Cefaclor hydrate] is lower in “LBPA endosome anti-LBPA integrated intensity (z-score)” value: -0.605 for the first, -0.828 for the second.

Compared with `NCC[C@H](O)C(=O)N[C@@H]1C[C@H](N)[C@@H](O[C@H]2O[C@H](CN)[C@@H](O)[C@H](O)[C@H]2O)[C@H](O)[C@H]1O[C@H]1O[C@H](CO)[C@@H](O)[C@H](N)[C@H]1O` [Amikacin hydrate], `CCN1CCN(C(=O)N[C@@H](C(=O)N[C@@H]2C(=O)N3[C@@H]2SC(C)(C)[C@@H]3C(=O)O)c2ccccc2)C(=O)C1=O` [Piperacillin sodium salt] is higher in “LBPA endosome anti-LBPA integrated intensity (z-score)” value: -0.821 for the first, -0.383 for the second.

Compared with `CC(C)c1c(C(=O)Nc2ccccc2)c(-c2ccccc2)c(-c2ccc(F)cc2)n1CC[C@@H](O)C[C@@H](O)CC(=O)O` [Atorvastatin], `NC(=O)N1c2ccccc2C=Cc2ccccc21` [Carbamazepine] is higher in “LBPA endosome anti-LBPA integrated intensity (z-score)” value: -0.992 for the first, -0.106 for the second.

Going from `CC(=O)N[C@@H](CS)C(=O)O` [Acetylcysteine] to `CNNCc1ccc(C(=O)NC(C)C)cc1` [Procarbazine hydrochloride], the “LBPA endosome anti-LBPA integrated intensity (z-score)” value falls from -0.307 to -1.08.

Compared with `CCCCC(CC)CN1CN(CC(CC)CCCC)CC(C)(N)C1` (centres undefined) [Hexetidine], `CC(C)NNC(=O)c1ccncc1` [Iproniazide phosphate] is higher in “LBPA endosome anti-LBPA integrated intensity (z-score)” value: -1.15 for the first, -0.948 for the second.

With `Cc1cc(-n2c(=O)[nH]c(=O)n(C)c2=O)ccc1Oc1ccc(SC(F)(F)F)cc1` [Toltrazuril] the “LBPA endosome anti-LBPA integrated intensity (z-score)” value was 0.612.
